Measurements: PubChem BioAssay AID651640 (Broad Institute, 2012)
Values joined by “and” are separate entries in the source; they are usually repeats but may differ in a detail not shown here. Identical values can stand only once. Among all 350,000 compounds or so, about 6,000 (1.7%) were called active. Another 5% or so got no clear call; they are omitted. The sample holds actives, similar compounds and a random draw of the others, so the mix is not that of the screen. Rule as the data show it: active = CPE inhibition above about 20% (passing the limit was not always enough); inconclusive = no clear call, values can overlap the other calls; tested in BHK-21 cells. A structure can be active in one record and inactive in another.

Assay: inhibitors of DENV2 cytopathic effect, primary screen, cell-based, plate reader, single concentration (AID 651640);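 also: 0% = median of neutral control wells and 100% = median of positive control wells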
Settings: DENV2-infected cells, cytopathic effect rescue, at 9.99 µM, stronger effect = higher value

CPE inhibition, active:
CCOC(=O)C1(Cc2ccccc2C)CCCN(C(=O)CCc2c(C)noc2C)C1 (stereo not drawn) 49.6%, CCN(CC)S(=O)(=O)c1ccc(C)c(NC(=O)COc2ccc(Br)cc2Cl)c1 52.1%, O=C(NCC[C@H]1CC[C@@H](NC(=O)C2CCCCC2)[C@@H](CO)O1)c1ccc(F)cc1 50.9%, O=C(C1CCN(S(=O)(=O)c2ccc(Br)s2)CC1)N1CCN(C2CCCCC2)CC1 66.2%, C[C@@H]1CN([C@H](C)CO)S(=O)(=O)c2ccc(C3=CCCC3)cc2O[C@H]1CN(C)C(=O)Nc1ccc2c(c1)OCO2 21.4%, CCCCc1nc2cc(C(=O)NCCc3cnn(C)c3)ccc2o1 36%, Cc1ccc([C@@H]2CC=C(C(=O)O)[C@H](c3cccc(Cl)c3)N2S(=O)(=O)c2ccc(C)cc2)cc1 42.3%, C[C@@H]1CN([C@H](C)CO)C(=O)c2cc(C#CC3(O)CCCC3)cnc2O[C@H]1CN(C)C(=O)C1CCC1 35.8%, O=C(OCc1ccccc1)N1CCC2CC1c1ccc(-c3ccc4c(c3)OCO4)cc12 (stereo not drawn) 59.5%, CCN(CC(=O)NCC(=O)Nc1cccc(C)c1C)Cc1ccccc1 61.4%, OC[C@H]1[C@H](c2ccc(-c3ccccc3F)cc2)[C@H]2CN(Cc3cncnc3)CCCCN21 45.6%, COc1ccc([C@H]2N[C@]3(CCCN(Cc4ccco4)C3=O)[C@H]3C(=O)N(C)C(=O)[C@@H]23)cc1 91.3%, Cc1ccc(S(=O)(=O)N(C)C[C@H]2OCCCC[C@@H](C)Oc3ccc(NS(C)(=O)=O)cc3C(=O)N([C@H](C)CO)C[C@@H]2C)cc1 24.2%

CPE inhibition, inactive:
COc1ccc(NC(=O)Nc2ccc3c(c2)C(=O)N([C@H](C)CO)C[C@@H](C)[C@H](CN(C)Cc2ccccc2)O3)cc1 -6.1%, CN(Cc1cccc2ncccc12)C(=O)CC1C(=O)NCCN1Cc1ccc(F)cc1 (stereo not drawn) 2.99%, COC(=O)[C@@H]1[C@@H](CO)[C@@H]2Cn3c(ccc(-c4ccccc4F)c3=O)[C@@H]2N1CC1CCOCC1 -7.38%, O=C(C[C@@H]1CC[C@H]2[C@@H](COC[C@@H](O)CN2C(=O)c2ccc3c(c2)OCO3)O1)NC1CCCC1 -3.32%, C[C@H]1CN([C@@H](C)CO)C(=O)Cc2cc(NC(=O)C3CCCCC3)ccc2O[C@H]1CN(C)C(=O)Nc1ccc(C(F)(F)F)cc1 -1.37%, O=C(C[C@@H]1CC[C@H]2[C@@H](COC[C@@H](O)CN2C(=O)Nc2ccc(F)cc2)O1)NCC1CC1 -0.669%, C[C@@H]1CCCCO[C@H](CN(C)C(=O)NC2CCCCC2)[C@H](C)CN([C@@H](C)CO)C(=O)c2cc(NC(=O)C3CCCCC3)ccc2O1 -2.82%, C[C@@H]1CN([C@H](C)CO)C(=O)c2cc(NC(=O)Nc3ccccc3)ccc2O[C@@H](C)CCCCO[C@@H]1CN(C)Cc1ccncc1 -2.85%, Cc1noc(C)c1S(=O)(=O)Nc1ccc2c(c1)C(=O)N([C@@H](C)CO)C[C@H](C)[C@H](CN(C)CC1CCCCC1)OCCCC[C@H](C)O2 -11.5%, CO[C@H]1CN(C)C(=O)c2cc(NC(=O)c3cnccn3)ccc2OC[C@H](C)N(C(=O)C2CC2)C[C@H]1C 7.36%, CN1OC[C@@H]2CN(C(=O)c3cccc4ccccc34)[C@H](c3ccc(N4CCCCC4)cc3)C[C@@H]21 1.89%, COc1ccccc1C(=O)NCCC(=O)NCC(c1ccco1)N1CCCCC1 (stereo not drawn) -2.74%, C[C@@H]1CN([C@@H](C)CO)C(=O)Cc2cc(NC(=O)CCCCCC(=O)Nc3ccccc3N)ccc2O[C@H]1CN(C)C(=O)Nc1ccc(C(F)(F)F)cc1 0.365%, N#Cc1ccc(-c2ccc([C@@H]3[C@H]4CNC[C@@H]3N4Cc3cc(F)ccc3F)cc2)cc1 -0.209%, COc1ccccc1C(=O)NCCC(=O)NN1C(=O)NC2(CCCCC2)C1=O 0.164%, O=C(Nc1ccccc1)N[C@@H]1CC[C@H](CCn2cc(C3(O)CCCC3)nn2)O[C@@H]1CO -11.6%, Cc1noc(C)c1NC(=O)N(C)C[C@@H]1OCCCC[C@H](C)Oc2ccc(NC(=O)c3ccccc3)cc2C(=O)N([C@@H](C)CO)C[C@@H]1C 16.5%, CC(C)NC(=O)Nc1ccc2c(c1)C(=O)N([C@H](C)CO)C[C@@H](C)[C@@H](CN(C)C(=O)c1ccncc1)OCCCC[C@H](C)O2 -1.8%, COCC(=O)N(C)C[C@@H]1Oc2cc(C#Cc3cccnc3)ccc2S(=O)(=O)N([C@H](C)CO)C[C@H]1C 0.786%, CCCNC(=O)[C@@H]1[C@@H](CO)[C@@H]2Cn3c(cccc3=O)[C@H]1N2C(=O)C1CC1 -2.53%, Cc1cccc(NC(=O)COC(=O)CCc2ccccc2)c1C 0.193%, O=C(CSc1ncnc2sccc12)N1CCN(C(=O)c2cccs2)CC1 2.68%, O=C(Nc1ccccc1)N1C[C@H]2[C@@H](c3ccccc31)[C@@H](CO)N2Cc1cocn1 -3.04%, COCCNC(=O)C[C@H]1CC[C@@H]2[C@H](COc3ccc(NC(=O)Nc4cccc(F)c4)cc3C(=O)N2C)O1 -0.175%, COC(=O)[C@]12CCCCC=C1N(Cc1ccc3c(c1)OCO3)C(=O)[C@H](CC(=O)NCc1cccs1)C2 -4.45%, C=CC[C@]1(C(=O)NCC(O)CO)N=C(c2ccc(OCCCO)cc2)O[C@H]1c1ccccc1 (stereo partly drawn) 1.79%, COc1ccccc1-c1cn(CC[C@H]2CC[C@@H](NC(=O)CCN3CCCCC3)[C@@H](CO)O2)nn1 -1.83%, COc1ccccc1NC(=O)N(C)C[C@H]1Oc2cc(Br)ccc2S(=O)(=O)N([C@H](C)CO)C[C@@H]1C 10.7% and 3.12%, Cc1cc(C(=O)OCC(=O)N2c3ccccc3NC(=O)C2(C)C)c(C)n1-c1ccccc1 -1.8%, COc1ccc2c3c(n(C)c2c1)[C@@H](CO)N(C(=O)c1ccc(F)cc1)CC31CN(C(=O)c2ccc(F)cc2)C1 2.03%, O=C(C[C@@H]1CC[C@@H]2[C@H](COC[C@@H](O)CN2S(=O)(=O)c2ccccc2)O1)NCC1CCCCC1 -12.1%, CO[C@@H]1CN(C)C(=O)c2cc(NC(=O)C3CCCC3)ccc2OC[C@H](C)N(C)C[C@@H]1C 4.63%, C[C@H]1CN([C@@H](C)CO)C(=O)c2cccc(NC(=O)C3CCCCC3)c2O[C@H]1CN(C)Cc1ccc(C(F)(F)F)cc1 12.9%, CO[C@H]1CN(C)C(=O)c2ccc(NS(=O)(=O)c3ccccc3)cc2OC[C@@H](C)N(Cc2nccs2)C[C@@H]1C -6.98%, C[C@@H]1CN([C@H](C)CO)C(=O)Cc2cc(NC(=O)CCN3CCOCC3)ccc2O[C@H]1CN(C)CC1CC1 -0.438%, CCNC(=O)C[C@H]1CC[C@@H]2[C@H](COc3ccc(NC(=O)Nc4cccc(Cl)c4)cc3C(=O)N2C)O1 3%, O=C(Cc1cccnc1)N1CC(=O)N2[C@@H](CO)[C@@H](c3ccc(C#CC4CCCCC4)cc3)[C@@H]2C1 6.08%, C[C@@H]1CN([C@H](C)CO)C(=O)c2cc(C#CC3CCCC3)cnc2O[C@@H]1CN(C)C(=O)C1CCC1 0.319%, CO[C@@H]1CN(C)C(=O)c2cc(NC(=O)C3CC3)ccc2OC[C@H](C)N(C(=O)c2ccccc2F)C[C@H]1C -0.841%, COCC(=O)N1CC2(C1)[C@@H](c1ccc(-c3cccc(F)c3)cc1)[C@@H](CO)N2C(=O)COC -4.52%, N#C[C@@H]1[C@@H](c2ccc(C#Cc3cccc(F)c3)cc2)[C@@H](CO)N1C(=O)C1CCC1 -2.98%, CCCN(C)C[C@H]1Oc2ncc(-c3ccccc3OC)cc2C(=O)N([C@H](C)CO)C[C@H]1C 1.17%, CCNC(=O)[C@@H]1[C@@H](CO)[C@@H]2Cn3c(ccc(C4=CCCCC4)c3=O)[C@@H]2N1Cc1ccccc1F 2.99%, C[C@@H]1CCCCO[C@@H](CN(C)S(=O)(=O)c2cn(C)cn2)[C@H](C)CN([C@H](C)CO)C(=O)c2cc(NC(=O)NC3CCCCC3)ccc2O1 5.41%, COCc1cn(CC[C@H]2CC[C@@H](NC(=O)Nc3ccc(OC)cc3)[C@@H](CO)O2)nn1 0.762%, CCS(=O)(=O)N1CC2(CN(C(=O)c3ccc(F)cc3)[C@@H](CO)c3c2c2ccc(OC)cc2n3C)C1 -7%, CC(C)CC#Cc1ccc([C@@H]2[C@@H](CO)N3C(=O)CN(C(=O)c4cnccn4)C[C@@H]23)cc1 -1.01%, CCNC(=O)C[C@@H]1CC[C@H]2[C@@H](COc3ccc(NC(=O)NC(C)C)cc3C(=O)N2C)O1 -7.53%, C[C@@H]1CCCCO[C@H](CN(C)C(=O)NC2CCCCC2)[C@H](C)CN([C@H](C)CO)C(=O)c2cc(NC(=O)Nc3ccc(F)cc3)ccc2O1 -5.97%, CCN(CC(=O)NCc1cccs1)C(=O)/C=C/c1ccc(C)cc1 13.7%, CC(=O)N(C)C[C@H]1Oc2ncc(C#CC3(O)CCCC3)cc2C(=O)N([C@@H](C)CO)C[C@@H]1C -10.8%, CCO[C@@H]1OC(C(=O)NCc2nc3ccccc3[nH]2)=C[C@H](C2CCCCC2)[C@H]1CCCO 5.22%, COCC(=O)N1CCCCN2[C@H](CO)[C@H](c3ccc(-c4ccc(OC)cc4)cc3)[C@H]2C1 -1.33%

CPE inhibition, 21.7% (inactive) and 31.3% (active):
COCC(=O)N(C)C[C@H]1Oc2cc(Br)ccc2S(=O)(=O)N([C@H](C)CO)C[C@H]1C

CPE inhibition, 21.5% (active) and 2.3% (inactive):
Cc1noc(C)c1NC(=O)N(C)C[C@@H]1Oc2cc(Br)ccc2S(=O)(=O)N([C@@H](C)CO)C[C@H]1C
